Experimental data reported in PubChem BioAssay AID504401 (The Scripps Research Institute Molecular Screening Center, 2011).
A number with no mark means an inactive call. No rule for the calls is given here.

System: Potassium Channel KATP
Assay: CYP450 and receptor off-target profile – biochemical, Ricerca HitProfilingScreen, selectivity assay for GPR7 antagonist project, late-stage follow-up (AID 504401)
Conditions: Ricerca radioligand binding and CYP450 panel, at 10 µM, stronger effect = higher value

COc1ccc(Oc2c(Cl)cnn(-c3cc(C)cc(C)c3)c2=O)cc1 gave an inhibition of 11%.
